# Source: article PMC7862700, “An all-to-all approach to the identification of sequence-specific readers for epigenetic DNA modifications on cytosine”
# Assays:
# Test in all cases: DAPPL (digital affinity profiling via proximity ligation, sequencing); 10 mM Tris-HCl pH 7.5, 50 mM NaCl, 1 mM DTT, 4% glycerol, room temperature, 30 min; GST-TFs on glutathione beads, 16-mer random dsDNA library, 0.1% formaldehyde crosslink after washing; high values mean tight binding
# FEV = target: T1, FEV (Homo sapiens, UniProt Q99581 1-238); settings: protein: recombinant; tags: N-terminal GST; dsDNA, one strand shown
# T1 sequence: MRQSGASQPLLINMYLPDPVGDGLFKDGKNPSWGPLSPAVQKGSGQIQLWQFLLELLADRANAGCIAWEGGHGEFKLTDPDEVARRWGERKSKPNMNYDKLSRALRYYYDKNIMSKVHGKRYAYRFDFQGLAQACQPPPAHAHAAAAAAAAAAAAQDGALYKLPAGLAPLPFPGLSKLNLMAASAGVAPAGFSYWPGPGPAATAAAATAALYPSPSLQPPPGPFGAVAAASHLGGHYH
# Outline: (§1)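 Yeast served to express human transcription factors as GST fusions, which were then captured on glutathione beads and labelled with DNA barcodes. Pooled with a tag-only sample, they were incubated with 200 nmole of a 16-mer random double-stranded DNA library for 30 min at room temperature in Tris/NaCl/DTT/glycerol buffer, washed, crosslinked with 0.1% formaldehyde, ligated by proximity, amplified by PCR and sequenced. Dividing each hexamer's read frequency for a factor by its frequency for the tag-only sample gives the binding signal.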
# ETV5 = ETV5 (Homo sapiens, UniProt P41161 1-510); settings: protein: recombinant; tags: N-terminal GST; dsDNA, one strand shown
# ETV5, sequence (P41161 whole entry): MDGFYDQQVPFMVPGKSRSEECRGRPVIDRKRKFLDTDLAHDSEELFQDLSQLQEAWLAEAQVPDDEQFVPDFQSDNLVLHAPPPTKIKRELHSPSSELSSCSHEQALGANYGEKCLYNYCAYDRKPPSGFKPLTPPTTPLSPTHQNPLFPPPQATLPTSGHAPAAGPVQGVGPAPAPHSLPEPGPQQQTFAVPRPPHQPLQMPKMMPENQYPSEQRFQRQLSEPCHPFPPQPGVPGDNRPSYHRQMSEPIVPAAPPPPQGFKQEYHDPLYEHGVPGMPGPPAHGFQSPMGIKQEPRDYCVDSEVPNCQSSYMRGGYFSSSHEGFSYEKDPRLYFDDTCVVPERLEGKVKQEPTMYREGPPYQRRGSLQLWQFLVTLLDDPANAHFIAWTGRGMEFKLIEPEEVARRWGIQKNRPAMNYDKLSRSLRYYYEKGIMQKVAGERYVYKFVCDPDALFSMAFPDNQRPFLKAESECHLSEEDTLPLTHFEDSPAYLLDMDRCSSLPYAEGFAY
# Outline: as §1
# HSF1 = HSF1 (Homo sapiens, UniProt Q00613 1-529); settings: protein: recombinant; tags: N-terminal GST; chain copies: 3; dsDNA, one strand shown
# HSF1, sequence (Q00613 whole entry): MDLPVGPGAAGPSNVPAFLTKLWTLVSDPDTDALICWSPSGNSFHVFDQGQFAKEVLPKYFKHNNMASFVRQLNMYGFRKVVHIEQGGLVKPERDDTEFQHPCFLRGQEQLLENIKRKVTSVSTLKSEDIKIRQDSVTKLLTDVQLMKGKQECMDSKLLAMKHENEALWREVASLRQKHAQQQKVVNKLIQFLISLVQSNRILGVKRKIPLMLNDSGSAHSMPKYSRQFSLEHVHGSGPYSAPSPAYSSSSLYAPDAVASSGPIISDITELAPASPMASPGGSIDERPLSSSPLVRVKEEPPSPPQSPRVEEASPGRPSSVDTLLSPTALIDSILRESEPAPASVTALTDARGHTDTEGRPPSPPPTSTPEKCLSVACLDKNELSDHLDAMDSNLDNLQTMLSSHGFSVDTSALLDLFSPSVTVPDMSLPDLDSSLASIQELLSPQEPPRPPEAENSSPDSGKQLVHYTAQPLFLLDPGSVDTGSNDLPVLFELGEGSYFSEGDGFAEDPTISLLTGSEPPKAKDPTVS
# Outline: as §1
# SPIC = target: T2, SPIC (Homo sapiens, UniProt Q8N5J4 1-248); settings: protein: recombinant; tags: N-terminal GST; dsDNA, one strand shown
# T2 sequence: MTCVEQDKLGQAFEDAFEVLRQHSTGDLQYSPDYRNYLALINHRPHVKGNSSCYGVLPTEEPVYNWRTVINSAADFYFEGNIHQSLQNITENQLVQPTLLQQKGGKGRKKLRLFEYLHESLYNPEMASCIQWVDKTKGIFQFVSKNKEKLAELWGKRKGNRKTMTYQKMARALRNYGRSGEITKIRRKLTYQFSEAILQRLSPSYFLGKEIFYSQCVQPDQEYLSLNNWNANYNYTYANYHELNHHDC
# Outline: as §1
# ELF4 = ELF4 (Homo sapiens, UniProt Q99607 1-663); settings: protein: recombinant; tags: N-terminal GST; dsDNA, one strand shown
# ELF4, sequence (Q99607 whole entry): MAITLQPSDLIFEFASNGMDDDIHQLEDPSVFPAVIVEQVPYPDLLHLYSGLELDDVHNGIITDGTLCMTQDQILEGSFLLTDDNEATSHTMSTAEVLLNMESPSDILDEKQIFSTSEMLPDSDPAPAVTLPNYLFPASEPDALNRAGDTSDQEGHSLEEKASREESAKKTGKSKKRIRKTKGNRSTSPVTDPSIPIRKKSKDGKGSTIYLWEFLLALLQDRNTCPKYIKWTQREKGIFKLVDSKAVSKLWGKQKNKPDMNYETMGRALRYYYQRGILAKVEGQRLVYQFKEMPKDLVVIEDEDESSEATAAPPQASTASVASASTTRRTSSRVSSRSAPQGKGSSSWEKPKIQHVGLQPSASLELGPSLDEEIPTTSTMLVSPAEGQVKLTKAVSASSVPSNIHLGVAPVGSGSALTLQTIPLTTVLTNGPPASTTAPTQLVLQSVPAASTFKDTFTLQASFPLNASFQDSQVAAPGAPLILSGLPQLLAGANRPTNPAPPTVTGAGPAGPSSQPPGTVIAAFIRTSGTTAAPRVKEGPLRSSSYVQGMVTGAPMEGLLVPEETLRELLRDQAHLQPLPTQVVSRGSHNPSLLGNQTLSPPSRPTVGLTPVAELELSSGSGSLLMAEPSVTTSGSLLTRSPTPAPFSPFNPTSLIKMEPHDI
# Outline: as §1
# ELK4 = target: T3, ELK4 (Homo sapiens, UniProt P28324-2 1-405); settings: protein: recombinant; tags: N-terminal GST; dsDNA, one strand shown
# T3 sequence: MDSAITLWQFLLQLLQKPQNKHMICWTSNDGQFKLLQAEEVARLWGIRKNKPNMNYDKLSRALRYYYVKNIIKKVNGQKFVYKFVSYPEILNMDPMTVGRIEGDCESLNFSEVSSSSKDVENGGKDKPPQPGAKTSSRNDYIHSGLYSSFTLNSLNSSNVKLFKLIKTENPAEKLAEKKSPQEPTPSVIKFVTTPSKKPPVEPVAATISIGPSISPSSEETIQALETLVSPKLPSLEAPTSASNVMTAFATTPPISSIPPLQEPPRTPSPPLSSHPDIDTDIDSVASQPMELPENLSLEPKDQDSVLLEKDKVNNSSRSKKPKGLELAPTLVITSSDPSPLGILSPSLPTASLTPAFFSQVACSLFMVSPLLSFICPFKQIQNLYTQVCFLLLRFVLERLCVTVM
# Outline: as §1
# ETV2 = target: T4, ETV2 (Homo sapiens, UniProt O00321 1-342); settings: protein: recombinant; tags: N-terminal GST; dsDNA, one strand shown
# T4 sequence: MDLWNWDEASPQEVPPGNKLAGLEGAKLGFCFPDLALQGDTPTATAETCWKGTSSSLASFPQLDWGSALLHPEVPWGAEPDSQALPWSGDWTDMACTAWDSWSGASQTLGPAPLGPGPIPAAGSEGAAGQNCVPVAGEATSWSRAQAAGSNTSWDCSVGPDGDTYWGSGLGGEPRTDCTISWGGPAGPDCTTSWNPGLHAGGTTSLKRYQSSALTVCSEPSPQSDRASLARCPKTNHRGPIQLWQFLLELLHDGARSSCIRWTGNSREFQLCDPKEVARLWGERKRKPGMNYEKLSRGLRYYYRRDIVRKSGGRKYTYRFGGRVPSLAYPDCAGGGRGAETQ
# Outline: as §1
# ELF3 = target: T5, ELF3 (Homo sapiens, UniProt P78545 1-371); settings: protein: recombinant; tags: N-terminal GST; dsDNA, one strand shown
# T5 sequence: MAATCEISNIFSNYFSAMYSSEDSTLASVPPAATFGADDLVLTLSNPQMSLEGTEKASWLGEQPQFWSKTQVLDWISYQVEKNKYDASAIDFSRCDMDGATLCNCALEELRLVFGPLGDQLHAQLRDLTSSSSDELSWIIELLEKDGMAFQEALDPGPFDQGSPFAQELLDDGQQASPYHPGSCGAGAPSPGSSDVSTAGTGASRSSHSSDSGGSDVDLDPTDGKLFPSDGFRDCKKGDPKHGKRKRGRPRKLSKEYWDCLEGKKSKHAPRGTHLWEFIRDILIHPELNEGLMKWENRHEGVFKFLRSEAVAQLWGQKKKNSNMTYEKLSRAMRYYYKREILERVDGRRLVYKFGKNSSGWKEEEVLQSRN
# Outline: as §1
# CRX = CRX (Homo sapiens, UniProt O43186 1-299); settings: protein: recombinant; tags: N-terminal GST; dsDNA, one strand shown
# CRX, sequence (O43186 whole entry): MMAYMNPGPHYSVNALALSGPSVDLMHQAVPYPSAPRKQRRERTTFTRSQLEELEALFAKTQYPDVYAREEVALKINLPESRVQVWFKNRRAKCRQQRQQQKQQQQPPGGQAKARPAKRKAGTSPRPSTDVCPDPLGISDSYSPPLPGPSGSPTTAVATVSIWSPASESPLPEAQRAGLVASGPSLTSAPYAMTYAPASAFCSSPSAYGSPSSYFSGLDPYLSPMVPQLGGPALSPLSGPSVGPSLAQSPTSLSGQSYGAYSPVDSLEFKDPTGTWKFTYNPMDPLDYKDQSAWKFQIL
# Outline: as §1
# ETV1 = ETV1 (Homo sapiens, UniProt P50549 1-477); settings: protein: recombinant; tags: N-terminal GST; dsDNA, one strand shown
# ETV1, sequence (P50549 whole entry): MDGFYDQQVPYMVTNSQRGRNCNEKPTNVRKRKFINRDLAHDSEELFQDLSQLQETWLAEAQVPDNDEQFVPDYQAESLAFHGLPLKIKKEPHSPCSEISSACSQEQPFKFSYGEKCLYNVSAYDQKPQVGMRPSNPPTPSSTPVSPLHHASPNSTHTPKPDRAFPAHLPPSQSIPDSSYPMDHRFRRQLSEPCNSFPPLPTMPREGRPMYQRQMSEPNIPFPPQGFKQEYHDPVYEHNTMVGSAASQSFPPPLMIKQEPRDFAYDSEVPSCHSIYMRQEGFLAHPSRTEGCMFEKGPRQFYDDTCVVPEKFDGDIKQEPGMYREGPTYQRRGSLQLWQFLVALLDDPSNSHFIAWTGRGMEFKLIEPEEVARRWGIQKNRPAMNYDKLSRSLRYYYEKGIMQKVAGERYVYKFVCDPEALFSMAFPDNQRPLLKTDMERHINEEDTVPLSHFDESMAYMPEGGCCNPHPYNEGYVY
# Outline: as §1
# ERF = target: T6, ERF (Homo sapiens, UniProt P50548 1-548); settings: protein: recombinant; tags: N-terminal GST; dsDNA, one strand shown
# T6 sequence: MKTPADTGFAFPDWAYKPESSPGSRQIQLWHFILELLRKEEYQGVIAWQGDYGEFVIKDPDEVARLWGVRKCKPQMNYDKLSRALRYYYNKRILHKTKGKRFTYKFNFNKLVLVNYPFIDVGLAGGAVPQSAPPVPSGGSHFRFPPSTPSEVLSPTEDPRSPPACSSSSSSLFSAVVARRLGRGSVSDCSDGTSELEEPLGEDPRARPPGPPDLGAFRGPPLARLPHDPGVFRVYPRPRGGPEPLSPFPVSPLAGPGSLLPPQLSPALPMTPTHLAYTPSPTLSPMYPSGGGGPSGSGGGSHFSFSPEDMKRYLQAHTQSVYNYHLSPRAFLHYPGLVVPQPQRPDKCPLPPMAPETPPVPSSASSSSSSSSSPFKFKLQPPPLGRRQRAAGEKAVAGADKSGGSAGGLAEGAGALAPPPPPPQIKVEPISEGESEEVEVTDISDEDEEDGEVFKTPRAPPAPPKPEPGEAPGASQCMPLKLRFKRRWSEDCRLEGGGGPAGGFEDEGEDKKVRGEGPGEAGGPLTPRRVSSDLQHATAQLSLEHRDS
# Outline: as §1
# ETV3L = target: T7, ETV3L (Homo sapiens, UniProt Q6ZN32 1-361); settings: protein: recombinant; tags: N-terminal GST; dsDNA, one strand shown
# T7 sequence: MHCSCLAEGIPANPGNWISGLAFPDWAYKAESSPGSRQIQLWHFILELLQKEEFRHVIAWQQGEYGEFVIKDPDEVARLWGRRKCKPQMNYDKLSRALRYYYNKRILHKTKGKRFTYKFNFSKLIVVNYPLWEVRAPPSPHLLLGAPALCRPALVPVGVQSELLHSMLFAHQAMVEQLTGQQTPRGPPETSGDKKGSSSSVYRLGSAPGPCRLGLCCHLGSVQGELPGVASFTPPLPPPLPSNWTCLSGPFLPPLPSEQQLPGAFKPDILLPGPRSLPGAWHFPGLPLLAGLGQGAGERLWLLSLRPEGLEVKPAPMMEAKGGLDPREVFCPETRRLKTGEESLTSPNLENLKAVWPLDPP
# Outline: as §1
# ETS2 = target: T8, ETS2 (Homo sapiens, UniProt P15036 1-469); settings: protein: recombinant; tags: N-terminal GST; dsDNA, one strand shown
# T8 sequence: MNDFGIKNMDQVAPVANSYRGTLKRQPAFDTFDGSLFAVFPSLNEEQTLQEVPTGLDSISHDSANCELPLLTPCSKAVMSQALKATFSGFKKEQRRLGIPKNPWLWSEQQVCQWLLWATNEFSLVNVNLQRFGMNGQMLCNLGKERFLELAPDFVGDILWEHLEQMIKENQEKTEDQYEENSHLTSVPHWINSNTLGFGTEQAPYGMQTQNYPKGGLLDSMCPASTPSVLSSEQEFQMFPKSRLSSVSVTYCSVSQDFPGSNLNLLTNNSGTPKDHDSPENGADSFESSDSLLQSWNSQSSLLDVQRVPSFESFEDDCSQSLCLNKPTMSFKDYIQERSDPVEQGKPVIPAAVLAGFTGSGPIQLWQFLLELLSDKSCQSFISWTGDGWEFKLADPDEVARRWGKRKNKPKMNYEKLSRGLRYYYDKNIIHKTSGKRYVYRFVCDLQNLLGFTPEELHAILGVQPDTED
# Outline: as §1
# SPDEF = target: T9, SPDEF (Homo sapiens, UniProt O95238 1-335); settings: protein: recombinant; tags: N-terminal GST; dsDNA, one strand shown
# T9 sequence: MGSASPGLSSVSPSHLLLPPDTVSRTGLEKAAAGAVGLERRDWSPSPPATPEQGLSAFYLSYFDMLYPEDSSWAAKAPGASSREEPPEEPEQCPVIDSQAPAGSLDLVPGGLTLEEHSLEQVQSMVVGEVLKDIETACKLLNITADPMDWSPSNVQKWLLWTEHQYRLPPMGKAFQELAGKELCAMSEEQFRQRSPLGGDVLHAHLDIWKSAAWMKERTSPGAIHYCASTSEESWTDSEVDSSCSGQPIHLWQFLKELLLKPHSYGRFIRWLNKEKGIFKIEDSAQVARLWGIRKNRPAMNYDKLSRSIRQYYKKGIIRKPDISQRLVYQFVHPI
# Outline: as §1
# ETV7 = target: T10, ETV7 (Homo sapiens, UniProt Q9Y603 1-341); settings: protein: recombinant; tags: N-terminal GST; dsDNA, one strand shown
# T10 sequence: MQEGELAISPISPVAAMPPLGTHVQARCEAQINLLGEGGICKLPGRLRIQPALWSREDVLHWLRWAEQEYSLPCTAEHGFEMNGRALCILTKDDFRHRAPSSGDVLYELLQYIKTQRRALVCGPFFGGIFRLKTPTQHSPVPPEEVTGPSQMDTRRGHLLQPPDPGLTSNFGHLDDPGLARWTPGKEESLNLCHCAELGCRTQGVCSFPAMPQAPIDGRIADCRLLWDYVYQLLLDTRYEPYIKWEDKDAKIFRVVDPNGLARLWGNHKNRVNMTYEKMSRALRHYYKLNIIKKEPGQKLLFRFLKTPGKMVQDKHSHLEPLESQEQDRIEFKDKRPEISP
# Outline: as §1
# ELF5 = target: T11, ELF5 (Homo sapiens, UniProt Q9UKW6-2 1-255); settings: protein: recombinant; tags: N-terminal GST; dsDNA, one strand shown
# T11 sequence: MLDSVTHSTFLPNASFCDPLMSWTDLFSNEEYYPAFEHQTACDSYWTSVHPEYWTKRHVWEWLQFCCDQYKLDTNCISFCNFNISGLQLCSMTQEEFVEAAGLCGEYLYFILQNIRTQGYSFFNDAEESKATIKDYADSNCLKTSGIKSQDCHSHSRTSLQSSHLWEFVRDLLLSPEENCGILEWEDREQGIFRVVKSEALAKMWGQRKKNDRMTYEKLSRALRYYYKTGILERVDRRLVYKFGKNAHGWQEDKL
# Outline: as §1
# ETV3 = target: T12, ETV3 (Homo sapiens, UniProt P41162-2 1-143); settings: protein: recombinant; tags: N-terminal GST; dsDNA, one strand shown
# T12 sequence: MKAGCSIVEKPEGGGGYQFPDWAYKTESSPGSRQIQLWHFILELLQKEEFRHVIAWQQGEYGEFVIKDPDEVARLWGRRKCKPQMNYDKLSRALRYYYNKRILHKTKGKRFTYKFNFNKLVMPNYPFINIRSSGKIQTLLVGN
# Outline: as §1
# ETV6 = ETV6 (Homo sapiens, UniProt P41212 1-452); settings: protein: recombinant; tags: N-terminal GST; dsDNA, one strand shown
# ETV6, sequence (P41212 whole entry): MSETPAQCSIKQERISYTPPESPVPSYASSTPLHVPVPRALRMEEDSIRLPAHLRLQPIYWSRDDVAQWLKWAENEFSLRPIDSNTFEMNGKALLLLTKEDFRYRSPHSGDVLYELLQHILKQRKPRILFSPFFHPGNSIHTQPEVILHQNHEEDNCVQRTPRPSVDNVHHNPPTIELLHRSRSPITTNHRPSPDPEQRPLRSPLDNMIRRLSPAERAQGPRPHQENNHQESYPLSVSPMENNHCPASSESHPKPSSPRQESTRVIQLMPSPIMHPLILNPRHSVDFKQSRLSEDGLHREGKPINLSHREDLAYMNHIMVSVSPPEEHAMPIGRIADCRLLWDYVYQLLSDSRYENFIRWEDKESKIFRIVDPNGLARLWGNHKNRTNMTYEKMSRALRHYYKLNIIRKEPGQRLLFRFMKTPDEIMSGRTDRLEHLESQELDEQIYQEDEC
# Outline: as §1
sequence,measurement,setting,value
TAGCAC,binding signal,FEV,"1.22 fold enrichment (6-mer frequency, TF over GST control)"
same,binding signal,ETV5,"1.14 fold enrichment (6-mer frequency, TF over GST control)"
same,binding signal,HSF1,"1.24 fold enrichment (6-mer frequency, TF over GST control)"
same,binding signal,SPIC,"1.04 fold enrichment (6-mer frequency, TF over GST control)"
same,binding signal,ELF4,"1.18 fold enrichment (6-mer frequency, TF over GST control)"
same,binding signal,ELK4,"1.11 fold enrichment (6-mer frequency, TF over GST control)"
same,binding signal,ETV2,"1.25 fold enrichment (6-mer frequency, TF over GST control)"
same,binding signal,ELF3,"1.15 fold enrichment (6-mer frequency, TF over GST control)"
same,binding signal,CRX,"1.22 fold enrichment (6-mer frequency, TF over GST control)"
same,binding signal,ETV1,"1.19 fold enrichment (6-mer frequency, TF over GST control)"
same,binding signal,ERF,"1.33 fold enrichment (6-mer frequency, TF over GST control)"
same,binding signal,ETV3L,"1.21 fold enrichment (6-mer frequency, TF over GST control)"
same,binding signal,ETS2,"1.15 fold enrichment (6-mer frequency, TF over GST control)"
same,binding signal,SPDEF,"1.14 fold enrichment (6-mer frequency, TF over GST control)"
same,binding signal,ETV7,"1.08 fold enrichment (6-mer frequency, TF over GST control)"
same,binding signal,ELF5,"1.09 fold enrichment (6-mer frequency, TF over GST control)"
same,binding signal,ETV3,"1.1 fold enrichment (6-mer frequency, TF over GST control)"
same,binding signal,ETV6,"1.02 fold enrichment (6-mer frequency, TF over GST control)"
